Most compounds without a hit are left out; they make up all but 8% or so of the library.
PostGolgi yeast: growth inhibition of a yeast mutant, post-Golgi transport screen; 98,000 tested, 0.9% active; inhibition, % at 10 µM; post-Golgi transport phenotypic cell assay;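 note: yeast cells grown in 1536-well plates; yeast grown about 18 h at 30C before absorbance read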
PTK2B oligo ant: antagonists of human Pyk2 oligomerization. Q14289. Q293 cells, Pyk2 FERM NanoBiT luminescence; active compounds read low. z-score (the deposit names both 25 µM and 10 µM). 99,000 tested, 0.83% active. AID 1347419;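 active = Z-score of -3 or lower, scaled per plate to the spread of control and sample wells; inactive = z-score above -3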;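 note: negative z-score means lost luminescence so less FERM oligomerization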
Cav3 T inh: human Cav3.2 channel inhibition, primary screen; B-score at 10 µM; O95180; Cav3.2-expressing cells, Fluo-4 calcium fluorescence FDSS; active compounds read low; 100,000 tested, 4% active; AID 449739;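 active = single-dose well whose peak fluorescence ratio is a statistical outlier from its plate by either plate-standardised score or position-corrected B-score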
Target sequence (O95180 whole entry, looked up): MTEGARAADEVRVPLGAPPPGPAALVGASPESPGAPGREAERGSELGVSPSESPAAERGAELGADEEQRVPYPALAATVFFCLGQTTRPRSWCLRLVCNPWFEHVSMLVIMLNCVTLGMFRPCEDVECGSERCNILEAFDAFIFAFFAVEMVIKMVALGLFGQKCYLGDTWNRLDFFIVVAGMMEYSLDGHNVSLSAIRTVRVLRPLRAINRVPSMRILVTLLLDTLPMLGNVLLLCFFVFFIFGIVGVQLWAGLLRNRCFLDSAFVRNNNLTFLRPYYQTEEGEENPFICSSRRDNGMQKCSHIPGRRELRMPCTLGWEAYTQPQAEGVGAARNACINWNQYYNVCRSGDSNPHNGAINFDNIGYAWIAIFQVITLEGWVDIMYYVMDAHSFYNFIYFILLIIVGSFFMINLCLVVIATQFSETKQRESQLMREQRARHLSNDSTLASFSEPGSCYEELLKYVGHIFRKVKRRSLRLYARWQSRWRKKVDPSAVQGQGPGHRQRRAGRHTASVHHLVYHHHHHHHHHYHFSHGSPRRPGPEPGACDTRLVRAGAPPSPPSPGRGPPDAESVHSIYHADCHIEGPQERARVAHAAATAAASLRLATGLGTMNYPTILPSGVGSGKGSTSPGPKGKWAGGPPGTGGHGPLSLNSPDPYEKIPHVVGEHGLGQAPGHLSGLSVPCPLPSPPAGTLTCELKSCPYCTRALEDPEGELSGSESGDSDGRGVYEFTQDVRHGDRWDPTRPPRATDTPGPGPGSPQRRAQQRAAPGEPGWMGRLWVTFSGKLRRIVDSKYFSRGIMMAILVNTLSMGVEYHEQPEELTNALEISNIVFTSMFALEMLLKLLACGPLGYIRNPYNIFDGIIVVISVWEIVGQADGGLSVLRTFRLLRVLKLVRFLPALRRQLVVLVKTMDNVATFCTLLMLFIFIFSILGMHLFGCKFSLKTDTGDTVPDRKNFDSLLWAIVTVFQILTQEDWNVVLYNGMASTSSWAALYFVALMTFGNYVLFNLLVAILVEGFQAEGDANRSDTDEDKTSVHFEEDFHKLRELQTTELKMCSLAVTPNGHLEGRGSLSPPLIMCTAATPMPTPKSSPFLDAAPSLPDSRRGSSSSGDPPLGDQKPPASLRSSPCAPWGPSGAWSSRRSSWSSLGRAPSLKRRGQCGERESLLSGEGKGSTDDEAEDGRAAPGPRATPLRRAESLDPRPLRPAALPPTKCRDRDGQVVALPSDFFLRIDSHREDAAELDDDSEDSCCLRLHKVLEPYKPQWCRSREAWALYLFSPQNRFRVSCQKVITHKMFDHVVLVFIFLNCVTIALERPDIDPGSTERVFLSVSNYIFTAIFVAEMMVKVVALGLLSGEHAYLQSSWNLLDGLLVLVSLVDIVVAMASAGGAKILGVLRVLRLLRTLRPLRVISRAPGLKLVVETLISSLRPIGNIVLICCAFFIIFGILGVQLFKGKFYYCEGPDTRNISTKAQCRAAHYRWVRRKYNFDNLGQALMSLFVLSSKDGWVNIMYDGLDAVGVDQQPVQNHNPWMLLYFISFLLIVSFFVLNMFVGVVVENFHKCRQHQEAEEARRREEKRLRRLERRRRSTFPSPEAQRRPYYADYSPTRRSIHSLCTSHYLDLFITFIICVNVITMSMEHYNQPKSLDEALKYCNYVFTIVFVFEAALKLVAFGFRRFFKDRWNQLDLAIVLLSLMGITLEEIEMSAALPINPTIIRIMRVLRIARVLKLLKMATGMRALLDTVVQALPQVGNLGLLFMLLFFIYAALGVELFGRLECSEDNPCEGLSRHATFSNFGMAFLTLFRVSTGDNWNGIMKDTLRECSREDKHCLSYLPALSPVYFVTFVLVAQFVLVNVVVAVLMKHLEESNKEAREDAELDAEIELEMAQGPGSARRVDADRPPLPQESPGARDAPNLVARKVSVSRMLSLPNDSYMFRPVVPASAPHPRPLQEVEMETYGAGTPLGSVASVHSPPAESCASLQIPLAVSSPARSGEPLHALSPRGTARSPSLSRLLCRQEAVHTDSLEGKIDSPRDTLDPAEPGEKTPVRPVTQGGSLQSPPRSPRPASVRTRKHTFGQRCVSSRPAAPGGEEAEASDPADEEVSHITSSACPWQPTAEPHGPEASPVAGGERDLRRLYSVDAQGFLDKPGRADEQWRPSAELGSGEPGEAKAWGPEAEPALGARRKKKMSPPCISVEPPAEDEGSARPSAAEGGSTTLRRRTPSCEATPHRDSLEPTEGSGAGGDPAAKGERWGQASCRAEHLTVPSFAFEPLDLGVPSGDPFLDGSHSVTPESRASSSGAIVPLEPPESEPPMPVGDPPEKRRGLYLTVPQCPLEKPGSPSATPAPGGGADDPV
PostGolgi ctrl: yeast control strain growth, post-Golgi counter-screen. 98,000 tested, 5% active. AID 738. inhibition, % at 10 µM. efflux-deficient yeast background strain, growth absorbance A615, 16 h
Starred values were filed as active, the others as inactive. Cut-off read from the data, not from the text of the source, unless noted: active = inhibition above about 30%; inactive = the rest.

`CCc1ccc(C2=NN(c3ccc(S(N)(=O)=O)cc3)C(c3ccc(F)cc3)C2)cc1` (configuration not stated) gave PostGolgi yeast 18, PTK2B oligo ant -0.73, Cav3 T inh -0.3 and PostGolgi ctrl 91*.
O=C(NC1CCCC1)C1CCCN1C(=O)Nc1ccccc1 (configuration not stated) was read as PostGolgi yeast 12, PTK2B oligo ant -0.06, Cav3 T inh 0.59 and PostGolgi ctrl -4.
Screening CCC(=O)N1CCN(c2ccccc2NC(=O)Cc2ccccc2)CC1 returned PostGolgi yeast 4, PTK2B oligo ant 0.34, Cav3 T inh -5* and PostGolgi ctrl -2.
For Brc1ccccc1-c1nnc(COc2ncnc3c2cnn3-c2ccccc2)o1 the results were PostGolgi yeast 1, PTK2B oligo ant -0.03, Cav3 T inh -0.29 and PostGolgi ctrl 74*.
CCn1c(CNc2cccc(Cl)c2)nnc1SCC(=O)OC1CCCCC1 was read as PostGolgi yeast 12, PTK2B oligo ant 0.31 and PostGolgi ctrl 23.
COC(=O)c1ccc(C(=O)OC)c(NC(=O)CN(c2ccc3c(c2)OCO3)S(C)(=O)=O)c1 was read as PostGolgi yeast 6, PTK2B oligo ant -1.2, Cav3 T inh -1.2 and PostGolgi ctrl 11.
For CCc1ccc2oc(-c3cc(N)cc(C)c3O)nc2c1 the results were PostGolgi yeast -4, PTK2B oligo ant -0.13, Cav3 T inh -0.49 and PostGolgi ctrl 22.
For COc1cc(=O)[nH]c(SCc2c(F)c(F)c(F)c(F)c2F)n1 the results were PostGolgi yeast 11, PTK2B oligo ant 0.16, Cav3 T inh -0.98 and PostGolgi ctrl 53*.
`COc1ccc(-c2cnc(N)nc2-c2ccc(OC)cc2O)cc1` gave PostGolgi yeast -6, PTK2B oligo ant -3.1*, Cav3 T inh 0.46 and PostGolgi ctrl 28.
For COc1cc(NC(=S)Nc2ccc(S(=O)(=O)N3CCOCC3)cc2)cc(OC)c1OC the results were PostGolgi yeast -1, PTK2B oligo ant 0.31, Cav3 T inh 1.9 and PostGolgi ctrl 10.
Screening O/N=C/c1cc(Br)cc(Br)c1OCc1ccccc1 returned PostGolgi yeast 3, PTK2B oligo ant -0.41, Cav3 T inh -0.48 and PostGolgi ctrl 58*.
CC(C)CC(=O)NC(NC(=S)Nc1sc2c(c1C#N)CCCC2)C(Cl)(Cl)Cl (configuration not stated) was read as PostGolgi yeast 3, PTK2B oligo ant 0.13, Cav3 T inh -5.3* and PostGolgi ctrl 11.
Screening CN1/C(=C/C(=O)c2nc(S(C)(=O)=O)ncc2Cl)C(C)(C)c2ccccc21 returned PostGolgi yeast 16, PTK2B oligo ant -3.8*, Cav3 T inh 1 and PostGolgi ctrl 60*.
`COCCNC(=O)CSc1nc2cc(OC)c(OC)cc2c(=O)n1Cc1ccc(OC)cc1` gave PostGolgi yeast 5, PTK2B oligo ant 0.56, Cav3 T inh 0.65 and PostGolgi ctrl 46*.
For CN(c1ccccc1)C(c1ccc(F)cc1)c1nnnn1CC1CCCO1 (configuration not stated) the results were PostGolgi yeast 4, PTK2B oligo ant -0.95, Cav3 T inh -1.5 and PostGolgi ctrl 22.
Screening CCOC(=O)CSC1=C(C#N)C(c2ccco2)C(C(=O)Nc2cccc(C(F)(F)F)c2)=C(C)N1 (configuration not stated) returned PostGolgi yeast -2, PTK2B oligo ant 0.87, Cav3 T inh -2.3 and PostGolgi ctrl 97*.
For CCOC(=O)c1sc(N)c(C#N)c1COC(=O)CNC(=O)c1ccccc1 the results were PostGolgi yeast -12, PTK2B oligo ant -0.67 and PostGolgi ctrl 9.
For CCOC(=O)N1CCN(C(=O)CSCC(=O)Nc2nc(-c3ccc(OC)cc3)cs2)CC1 the results were PostGolgi yeast -12, PTK2B oligo ant -0.08, Cav3 T inh -2.4 and PostGolgi ctrl 30*.
Screening COC(=O)c1cc(NC(=O)Nc2cccc(Cl)c2)ccc1Cl returned PostGolgi yeast 25, PTK2B oligo ant -2.1, Cav3 T inh 0.014 and PostGolgi ctrl 41*.
C=CCn1c(SCC(=O)NCCOC)nc2scc(-c3ccco3)c2c1=O was read as PostGolgi yeast 11, PTK2B oligo ant -0.02, Cav3 T inh -0.014 and PostGolgi ctrl 3.
Screening COc1ccc(CNc2nc3nc(-c4ccccc4)cc(=O)n3[nH]2)cc1OC returned PostGolgi yeast 7, PTK2B oligo ant -0.61, Cav3 T inh -0.21 and PostGolgi ctrl 1.
Screening COc1ccc(NC(=S)N2CCN(C/C=C/c3ccccc3)CC2)cc1OC returned PostGolgi yeast 6, PTK2B oligo ant 1.1, Cav3 T inh -1.3 and PostGolgi ctrl 4.
`Cc1ccc(-n2c(C)cc(C(=O)CSc3nncs3)c2C)cc1` gave PostGolgi yeast -4, PTK2B oligo ant 0.22, Cav3 T inh -1.9 and PostGolgi ctrl 48*.
COC(=O)C1=C(C)N(Cc2ccco2)C(=O)N[C@@H]1c1ccccc1 was read as Cav3 T inh -0.072.
`CCCCn1c(=O)n(Cc2cccc(F)c2)c(=O)c2c1ncn2Cc1ccco1` gave PostGolgi yeast -10, PTK2B oligo ant -1.7, Cav3 T inh -4.3 and PostGolgi ctrl 39*.
Cc1nn(C(C)C(=O)Nc2sc3c(c2C#N)CCCC3)c(C)c1[N+](=O)[O-] (configuration not stated) was read as PostGolgi yeast 0, PTK2B oligo ant -1.2, Cav3 T inh -3.3* and PostGolgi ctrl 12.
Screening COCCCNC(=O)c1ccc(Cn2c(=O)c3ccccc3n(Cc3ccccc3C#N)c2=O)cc1 returned PostGolgi yeast 5, PTK2B oligo ant -0.38, Cav3 T inh -0.07 and PostGolgi ctrl 2.
Screening CC(Nc1nc(N2CCN(S(C)(=O)=O)CC2)nc2ccccc12)c1ccccc1 (configuration not stated) returned PostGolgi yeast 10, PTK2B oligo ant -0.13, Cav3 T inh -3.3 and PostGolgi ctrl -12.
`CC(Sc1nc(-c2ccccc2)nc2c1COC(C)(C)C2)C(=O)N1CCOCC1` (configuration not stated) gave PostGolgi yeast -5, PTK2B oligo ant -0.12, Cav3 T inh 1.2 and PostGolgi ctrl 10.
Screening COC(=O)CCCCCN1C(=O)NC(C2CC2)C(C(=O)OCc2ccccc2)=C1C (configuration not stated) returned Cav3 T inh -0.97.
CCOC(=O)c1c(/N=C/c2cccc([N+](=O)[O-])c2O)sc(C)c1C was read as PTK2B oligo ant 0.56.
CCN(CC)S(=O)(=O)c1ccc2c(c1)nc(SCc1nc3ccsc3c(=O)[nH]1)n2CC was read as PostGolgi yeast 4, PTK2B oligo ant -1.7, Cav3 T inh 1.9 and PostGolgi ctrl 16.
Screening O=C(C1CCC1)N1CCc2cc(S(=O)(=O)NCCN3CCN(c4ccccc4F)CC3)ccc21 returned PostGolgi yeast -1, PTK2B oligo ant 0.18, Cav3 T inh -3.2 and PostGolgi ctrl 38*.
Cn1c(CN2CCOCC2)nnc1SCC(=O)NC1CCCCC1 was read as PostGolgi yeast 13, PTK2B oligo ant 0.7, Cav3 T inh -0.72 and PostGolgi ctrl 3.
